# Measured values as given in PubChem BioAssay (NCATS).
# Values without a mark were called inactive. Inconclusive results are not listed. A call without a number means that no potency is given here. Active and inactive are the calls of the source. Unless noted, calls follow the shape of the dose curve; as a rule, active = well fitted curve in the direction sought with a large enough effect; inconclusive = small, poorly fitted or top-dose-only effect, or another doubt; inactive = no such curve, though single readings can be large; an effect the other way counts as inactive or inconclusive.
# How the values were obtained:
# [1] = P-glycoprotein substrates identified in KB-8-5-11 adenocarcinoma cell line, qHTS therapeutic library screen (AID 1346987); also: nearly all actives have a fitted effect of over 65% in size; also: potency is read from the fitted curve at half-maximal effect; as to activity change, negative = cytotoxicity: series mostly up to about 44 µM
# In short: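 Human cervical adenocarcinoma KB-8-5-11 cells, selected in colchicine to over-express P-gp and assayed without it, were exposed for 72 h to titrated compounds. An ATP-based luminescent viability signal gave AC50.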
# [2] = Identifying Small Molecule Inhibitors of Pancreatic Cancer Stem Cells (Panc1, Adherent) (AID 1259362); conditions: viability; also: potency is read from the fitted curve at half-maximal effect
# In short: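 Viability is scored by CellTiter-Glo luminescence 48 h after dosing, expressed as percent activity against vehicle and no-cell references. Spheroid formats rely on cells cultured 14 days in stem cell media beforehand.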
# [3] = P-glycoprotein substrates identified in KB-3-1 adenocarcinoma cell line, qHTS therapeutic library screen (AID 1346986); also: nearly all actives have a fitted effect of over 60% in size;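 also: potency is read from the fitted curve at half-maximal effect; potency is for cytotoxicity meaning loss of cell viability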
# In short: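 Viability by CellTiter-Glo after 72 h compound exposure at 37 degree C, 5% CO2. Cytotoxic call: curve class -1.1 to -2.4, maximum response >50%, AC50 < 10 uM, compared across KB-3-1 and P-gp-overexpressing KB-8-5-11.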
# [4] = biological target: Atrial natriuretic peptide receptor 1 (Homo sapiens) (UniProt P16066); assay: Natriuretic polypeptide receptor (hNpr1) antagonism - Pilot screen (AID 1347049; calls by dose curve;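 also: agonist-evoked cGMP luminescence read 20 min after hNppA addition; series mostly up to about 58 µM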)
# In short: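 cGMP-sensor HEK293/hNpr1 cells, 1500/well, plated overnight at 37C. 2% GloSensor reagent, 2 h RT. Compound (23 nL pin transfer) 30 min RT, baseline luminescence pre-read. 0.1 nM hNppA, 20 min RT, post-read.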
# [5] = biological target: Atrial natriuretic peptide receptor 2 (Homo sapiens) (UniProt P20594); assay: Natriuretic polypeptide receptor (hNpr2) antagonism - Pilot subtype selectivity assay (AID 1347050; calls by dose curve)
# In short: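 Luminescence from a genetically encoded cGMP luciferase biosensor in hNpr2-expressing HEK293 cells is read before and 20 min after adding 1 nM hNppC. Test compounds, in interplate 1:5 titrations, are added 30-50 min ahead of the agonist.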
# [6] = NS1 protein of Zika virus - qHTS assay to identify small molecule inhibitors in human HEK 293 cells (AID 1347053); also: series mostly up to about 46 µM; nearly all actives have a fitted effect of over 55% in size
# In short: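 TR-FRET signal from two anti-ZIKV NS1 antibodies quantified NS1 in HEK 293 cells 24 h after MR766 infection at MOI = 0.5; compounds were added 1 h before virus. Uninfected cells and infected cells defined the NS1 normalization range.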
# [7] = qHTS of pediatric cancer cell lines to identify multiple opportunities for drug repurposing: Primary screen for TC32 cells (AID 1347089); also: nearly all actives have a fitted effect of over 60% in size; also: potency is read from the fitted curve at half-maximal effect
# In short: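 TC32 cells, 500-1,000/well in growth medium, compound-treated 48 h at 37 °C; viability from CellTiter-Glo luminescence. Primary screen: MIPE 11-point (0.78 nM–46 µM final), NPC 8-point (0.59 nM–46 µM final); confirmatory at 11-point dilutions.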
# [8] = qHTS of pediatric cancer cell lines to identify multiple opportunities for drug repurposing: Primary screen for DAOY cells (AID 1347090); also: nearly all actives have a fitted effect of over 55% in size; also: potency is read from the fitted curve at half-maximal effect; as to activity change, negative = cytotoxic: series mostly up to about 46 µM
# In short: (§1)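 Viability measured as metabolically active cells via CellTiter-Glo luminescence following 48 hours of compound exposure, 11-point dilutions in confirmatory testing. 500-1,000 cells/well plated 5 hours before dosing; controls were DMSO and 2.3 µM bortezomib.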
# [9] = qHTS of pediatric cancer cell lines to identify multiple opportunities for drug repurposing: Primary screen for SJ-GBM2 cells (AID 1347091); also: potency is read from the fitted curve at half-maximal effect
# In short: as §1
# [10] = qHTS of pediatric cancer cell lines to identify multiple opportunities for drug repurposing: Primary screen for A673 cells (AID 1347092); also: nearly all actives have a fitted effect of over 45% in size; also: potency is read from the fitted curve at half-maximal effect
# In short: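 A673 cells (500-1,000 cells/well) were treated 48 hours at 37 degrees C with compounds at 11-point (0.78 nM to 46 µM) or 8-point (0.59 nM to 46 µM) dilutions. Viability read by CellTiter-Glo luminescence; concentration-response curves fitted.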
# [11] = qHTS of pediatric cancer cell lines to identify multiple opportunities for drug repurposing: Primary screen for SK-N-MC cells (AID 1347093); also: potency is read from the fitted curve at half-maximal effect; as to activity change, negative = cytotoxic: series mostly up to about 46 µM
# In short: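 Metabolically active cells were quantified by ATP-dependent luminescence (CellTiter-Glo, 15 min at room temperature) following 48 h treatment. Cells had been plated at 500-1,000 per well and settled for 5 h beforehand.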
# [12] = qHTS of pediatric cancer cell lines to identify multiple opportunities for drug repurposing: Primary screen for BT-37 cells (AID 1347094); also: potency is read from the fitted curve at half-maximal effect; as to activity change, negative = cytotoxic: series mostly up to about 57 µM
# In short: (§2)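 Plated cells (500-1,000 per well, growth media) were allowed to settle for 5 hours, treated with compound dilutions for 48 hours, then lysed with CellTiter-Glo for 15 min at room temperature before luminescence reading.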
# [13] = qHTS of pediatric cancer cell lines to identify multiple opportunities for drug repurposing: Primary screen for NB-EBc1 cells (AID 1347095); also: potency is read from the fitted curve at half-maximal effect
# In short: as §2
# [14] = qHTS of pediatric cancer cell lines to identify multiple opportunities for drug repurposing: Primary screen for U-2 OS cells (AID 1347096); also: nearly all actives have a fitted effect of over 50% in size
# In short: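 Viability after 48 h compound treatment at 37C, 500-1,000 cells/well, read as ATP luminescence with CellTiter-Glo. Primary screens used 11-point (MIPE, 0.78 nM-46 µM) or 8-point (NPC, 0.59 nM-46 µM) final concentrations; follow-up screens used 11-point dilutions.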
# [15] = Natriuretic polypeptide receptor (hNpr1) antagonism - Pilot counterscreen GloSensor control cell line (AID 1347045; calls by dose curve; also: series mostly up to about 38 µM)
# In short: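 The SNP-driven cGMP luminescence signal (50 uM, 20 min, room temperature) was measured in GloSensor HEK293 control cells. Compounds were tested as a LOPAC titration series and preincubated for 30-50 min.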
# [16] = biological target: Parathyroid hormone/parathyroid hormone-related peptide receptor (Homo sapiens) (UniProt Q03431); assay: qHTS for PTHR1 Agonists: Optimization Screen against the NCGC LOPAC library (AID 1347079);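 also: GloSensor cAMP luminescence in HEK-293 GP2 cells expressing human PTHR1 with IBMX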; also: potency is read from the fitted curve at half-maximal effect
# In short: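 Signal increase flags agonism. GP2 cells, derived from HEK-293, express human PTHR1 and a GloSensor cAMP construct.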
# Sequence of Parathyroid hormone/parathyroid hormone-related peptide receptor (Homo sapiens) (Q03431 whole entry, looked up): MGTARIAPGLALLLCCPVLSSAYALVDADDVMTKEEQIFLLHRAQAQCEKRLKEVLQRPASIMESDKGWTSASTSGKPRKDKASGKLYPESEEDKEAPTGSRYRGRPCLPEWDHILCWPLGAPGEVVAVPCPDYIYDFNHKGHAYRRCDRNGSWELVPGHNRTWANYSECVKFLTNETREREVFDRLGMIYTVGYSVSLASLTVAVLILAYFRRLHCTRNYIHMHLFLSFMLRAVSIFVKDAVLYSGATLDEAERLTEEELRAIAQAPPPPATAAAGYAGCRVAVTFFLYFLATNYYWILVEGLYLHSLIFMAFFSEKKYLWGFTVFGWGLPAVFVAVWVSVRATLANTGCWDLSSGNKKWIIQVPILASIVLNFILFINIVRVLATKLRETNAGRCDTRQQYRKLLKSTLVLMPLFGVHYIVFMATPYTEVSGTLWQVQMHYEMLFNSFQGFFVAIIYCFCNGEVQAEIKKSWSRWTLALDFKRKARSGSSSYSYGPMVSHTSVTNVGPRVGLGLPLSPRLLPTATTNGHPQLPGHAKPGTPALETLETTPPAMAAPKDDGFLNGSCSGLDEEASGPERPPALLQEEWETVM
# Sequence of Atrial natriuretic peptide receptor 2 (Homo sapiens) (P20594 whole entry, looked up): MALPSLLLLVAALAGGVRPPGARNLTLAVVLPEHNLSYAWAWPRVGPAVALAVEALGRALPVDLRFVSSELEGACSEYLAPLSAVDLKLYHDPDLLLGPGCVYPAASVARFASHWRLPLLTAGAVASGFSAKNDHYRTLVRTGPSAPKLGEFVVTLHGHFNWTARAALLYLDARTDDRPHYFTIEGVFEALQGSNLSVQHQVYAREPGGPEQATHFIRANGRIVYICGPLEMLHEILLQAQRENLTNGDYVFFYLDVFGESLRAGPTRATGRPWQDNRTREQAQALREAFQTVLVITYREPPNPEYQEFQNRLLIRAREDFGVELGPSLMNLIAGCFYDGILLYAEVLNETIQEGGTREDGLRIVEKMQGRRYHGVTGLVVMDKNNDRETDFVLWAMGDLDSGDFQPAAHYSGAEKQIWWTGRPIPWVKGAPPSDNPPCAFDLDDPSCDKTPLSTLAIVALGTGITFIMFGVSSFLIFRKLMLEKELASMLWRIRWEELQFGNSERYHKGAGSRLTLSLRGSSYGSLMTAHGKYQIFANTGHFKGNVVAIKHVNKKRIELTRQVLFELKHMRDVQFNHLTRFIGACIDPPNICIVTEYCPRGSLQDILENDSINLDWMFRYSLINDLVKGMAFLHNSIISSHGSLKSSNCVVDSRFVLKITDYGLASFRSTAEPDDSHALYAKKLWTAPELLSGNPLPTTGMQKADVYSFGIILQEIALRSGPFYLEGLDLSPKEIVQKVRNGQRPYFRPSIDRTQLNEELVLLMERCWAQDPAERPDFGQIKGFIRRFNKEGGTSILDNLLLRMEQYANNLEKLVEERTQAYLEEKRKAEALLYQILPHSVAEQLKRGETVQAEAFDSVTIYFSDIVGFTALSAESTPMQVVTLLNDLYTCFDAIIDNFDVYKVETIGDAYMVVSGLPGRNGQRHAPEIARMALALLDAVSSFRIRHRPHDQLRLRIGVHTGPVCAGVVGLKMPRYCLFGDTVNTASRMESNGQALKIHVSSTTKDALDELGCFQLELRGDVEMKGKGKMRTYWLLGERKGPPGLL
# Sequence of Atrial natriuretic peptide receptor 1 (Homo sapiens) (P16066 whole entry, looked up): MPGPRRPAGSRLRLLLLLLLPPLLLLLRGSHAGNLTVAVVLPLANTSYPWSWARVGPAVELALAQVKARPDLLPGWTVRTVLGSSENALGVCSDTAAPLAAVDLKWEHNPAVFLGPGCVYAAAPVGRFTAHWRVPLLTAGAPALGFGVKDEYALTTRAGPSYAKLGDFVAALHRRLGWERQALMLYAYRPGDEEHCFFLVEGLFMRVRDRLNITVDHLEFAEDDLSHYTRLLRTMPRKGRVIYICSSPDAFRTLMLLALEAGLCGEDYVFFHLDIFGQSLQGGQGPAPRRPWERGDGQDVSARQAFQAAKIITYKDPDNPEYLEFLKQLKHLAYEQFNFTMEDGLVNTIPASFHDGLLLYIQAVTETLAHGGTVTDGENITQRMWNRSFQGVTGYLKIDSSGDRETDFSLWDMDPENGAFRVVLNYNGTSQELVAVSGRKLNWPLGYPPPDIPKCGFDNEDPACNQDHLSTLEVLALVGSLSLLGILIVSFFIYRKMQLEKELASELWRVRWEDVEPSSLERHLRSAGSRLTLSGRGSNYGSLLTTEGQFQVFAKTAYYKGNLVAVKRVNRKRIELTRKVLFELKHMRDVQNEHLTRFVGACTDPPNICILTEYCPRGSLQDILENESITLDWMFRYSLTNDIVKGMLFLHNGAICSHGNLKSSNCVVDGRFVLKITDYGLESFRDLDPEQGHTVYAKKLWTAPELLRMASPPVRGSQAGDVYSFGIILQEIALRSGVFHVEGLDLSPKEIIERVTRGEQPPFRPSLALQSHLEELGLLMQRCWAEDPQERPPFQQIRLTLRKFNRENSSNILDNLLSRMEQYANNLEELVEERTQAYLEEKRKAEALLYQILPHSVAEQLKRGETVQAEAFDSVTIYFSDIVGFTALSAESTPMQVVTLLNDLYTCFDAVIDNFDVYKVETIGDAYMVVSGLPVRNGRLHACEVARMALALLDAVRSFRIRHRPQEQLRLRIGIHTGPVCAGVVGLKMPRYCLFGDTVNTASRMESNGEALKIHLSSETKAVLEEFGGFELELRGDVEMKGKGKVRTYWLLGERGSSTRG
compound,measurement,setting,value
CCCCC[C@H](O)/C=C/[C@@H]1[C@@H](C/C=C\CCCC(=O)O)[C@@H](O)C[C@H]1O,Potency,[1],inactive
CO/N=C(\C(=O)N[C@@H]1C(=O)N2C(C(=O)O)=C(COC(C)=O)CS[C@H]12)c1csc(N)n1 (stereo in doubt),Potency,[1],inactive
C=CCc1cccc(/C=N/NC(=O)CN2CCN(Cc3ccccc3)CC2)c1O,Potency,[2],4180 nM (active)
N#C/C(=C\c1ccc(O)c(O)c1)C(=O)NCc1ccccc1,Potency,[3],inactive
same,Potency,[4],inactive
same,Potency,[5],inactive
CCCCCC[C@@H](O)C/C=C\CCCCCCCC(=O)O,Potency,[1],inactive
O=C(O)Cc1cccc(-c2cc(CCCCCCc3ccc(O[C@H]4O[C@H](CO)[C@@H](O)[C@H](O)[C@@H]4O)c(-c4cccc(CC(=O)O)c4)c3)ccc2O[C@H]2O[C@H](CO)[C@@H](O)[C@H](O)[C@@H]2O)c1,outcome,[3],inactive [at 0.354 µM]
same,"activity change, negative = cytotoxicity",[1],3.65% [at 0.354 µM]
same,"activity change, negative = inhibition",[6],-8.2% [at 0.593 µM]
same,"activity change, negative = cytotoxic",[7],14.4% [at 0.594 µM]
same,"activity change, negative = cytotoxic",[8],1% [at 0.597 µM]
same,"activity change, negative = cytotoxic",[9],18.6% [at 0.597 µM]
same,"activity change, negative = cytotoxic",[10],10.8% [at 0.597 µM]
same,"activity change, negative = cytotoxic",[11],-8.23% [at 0.597 µM]
same,"activity change, negative = cytotoxic",[12],12.8% [at 0.745 µM]
same,"activity change, negative = cytotoxic",[13],9.49% [at 0.597 µM]
same,"activity change, negative = cytotoxic",[14],2.96% [at 0.597 µM]
COc1cc(/C=C/C(=O)N2CCN(CC(=O)N3CCCC3)CC2)cc(OC)c1OC,Potency,[3],inactive
same,Potency,[1],inactive
Cc1onc(-c2c(F)cccc2Cl)c1C(=O)N[C@@H]1C(=O)N2[C@@H]1SC(C)(C)[C@@H]2C(=O)O,Potency,[3],inactive
same,Potency,[1],inactive
CC1(C)[C@@H](O)CC[C@]2(C)[C@H]3C(=O)C=C4[C@@H]5C[C@@](C)(C(=O)O)CC[C@]5(C)CC[C@@]4(C)[C@]3(C)CC[C@@H]12,Potency,[3],inactive
same,Potency,[1],inactive
N#C/C(=C\c1ccc(O)c(O)c1)C(=O)NCCCc1ccccc1,Potency,[3],inactive
same,Potency,[1],inactive
same,Potency,[15],inactive
same,Potency,[4],inactive
same,Potency,[5],inactive
same,Potency,[16],inactive
Nc1ncnc2c1c(I)cn2[C@@H]1C[C@H](N)[C@@H](O)[C@H]1O,Potency,[3],14600 nM (active)
same,Potency,[4],inactive
same,Potency,[16],inactive
C/C(=N\O)c1ccc(OCC(=O)N2CCCCC2)cc1,Potency,[3],inactive
same,Potency,[6],inactive
same,Potency,[7],inactive
same,Potency,[8],inactive
same,Potency,[9],inactive
same,Potency,[10],inactive
same,Potency,[11],inactive
same,Potency,[12],inactive
same,Potency,[13],inactive
same,Potency,[14],inactive
O=C(O)CC1CC(c2ccccc2)=NO1 (stereo unspecified),Potency,[3],inactive
same,Potency,[1],inactive
same,Potency,[15],inactive
same,Potency,[5],inactive
same,Potency,[16],10600 nM (active)
CCCCCCCCCCCCCCCCCC(=O)O,Potency,[1],inactive
same,Potency,[6],inactive
same,Potency,[7],inactive
same,Potency,[8],inactive
same,Potency,[9],inactive
same,Potency,[10],inactive
same,Potency,[11],inactive
same,Potency,[12],inactive
same,Potency,[13],inactive
same,Potency,[14],inactive
N=C(N)N,Potency,[1],inactive
same,Potency,[6],inactive
same,Potency,[7],inactive
same,Potency,[8],inactive
same,Potency,[9],inactive
same,Potency,[10],inactive
same,Potency,[11],inactive
same,Potency,[12],inactive
same,Potency,[13],inactive
same,Potency,[14],inactive
CCCSc1ccc2nc(NC(=O)OC)[nH]c2c1,Potency,[1],556 nM (active)
same,Potency,[6],inactive
same,Potency,[7],938 nM (active)
same,Potency,[8],1330 nM (active)
same,Potency,[9],422 nM (active)
same,Potency,[10],841 nM (active)
same,Potency,[11],841 nM (active)
same,Potency,[12],2460 nM (active)
same,Potency,[13],266 nM (active)
O=C(O)/C=C/C(O)c1ccc(Cl)cc1 (stereo unspecified),Potency,[1],inactive
same,Potency,[15],inactive
same,Potency,[5],inactive
same,Potency,[16],inactive
